Records with an inconclusive call do not appear. Entries that show only a call come without a potency. Calls of active or inactive are those of the source. Calls follow the shape of the dose curve; as a rule, active = well fitted cell-killing curve with a large enough effect; inconclusive = small, poorly fitted or top-dose-only effect, or effect the other way; inactive = flat fitted curve, though single readings scatter. Where a SMILES comes first, the peptide text is derived from it. [ ]: non-standard residue; d: D form. ξ: configuration not given here. ξPhe(βξ-Me) = CC(c1ccccc1)C(N)C(=O)O; GABA = NCCCC(=O)O
These compounds were tested on CASKI (assay: Primary qHTS to identify gynecologic anti-cancer compounds using libraries of approved drugs and bioactive compounds (AID 1345084; also: nearly all actives have a fitted effect of over 55% in size)). Conditions: Gynecologic cancer cell panel viability, ATPlite luminescence, 48 h; series mostly up to 57.5 µM.
Procedure, shortened: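 48 h compound exposure at 37 C, 5% CO2; five-point qHTS. ATPlite luminescence readout of cell ATP.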
For `COc1cc(C)c(C(=O)O[C@H]2[C@@H](O)[C@H](n3ccc(=O)[nH]c3=O)O[C@@H]2CO)c(OC)c1`, the Potency was “inactive”.
`CC(C)CC1NC(=O)C(C(C)c2ccccc2)NC(=O)C(C(C)C)NC(=O)C(C)NC(=O)CCCNC(=O)C(Cc2c[nH]c3ccccc23)NC(=O)C(C)NC1=O` (stereo not drawn) (cyclo([GABA]AV[ξPhe(βξ-Me)]LAW); configuration not given here) was tested, and the Potency was “inactive”.
For `CC(C)Nc1cc(-c2c[nH]c(C(=O)N[C@H](CO)c3cccc(Cl)c3)c2)c(Cl)cn1`, the Potency was “inactive”.
With `COc1cc(N2CCC(O)CC2)ccc1Nc1cc(Nc2ccccc2S(=O)(=O)C(C)C)c2cc[nH]c2n1` the Potency was “inactive”.
`O=C(O)C[C@@H](NC(=O)c1cc(-c2ccc(-c3ccncc3)cc2)cs1)c1ccccc1` was tested, and the Potency was “inactive”.
For `OC[C@H]1O[C@@H](n2cnc3c2NC=NC[C@H]3O)C[C@@H]1O`, the Potency was “inactive”.
`CC1(C)C[C@H]2C3=CCC4[C@@]5(C)CC[C@H](O[C@H]6O[C@H](C(=O)O)[C@@H](O)[C@H](O)[C@H]6O[C@H]6O[C@H](CO)[C@@H](O)[C@H](O)[C@H]6O[C@@H]6O[C@H](CO)[C@@H](O)[C@H](O)[C@H]6O)[C@](C)(CO)C5CC[C@@]4(C)[C@]3(C)CC[C@@]2(C)[C@H](O[C@@H]2OC[C@H](O)[C@H](OC3O[C@H](CO)[C@@H](O)[C@H](O)[C@H]3O)[C@H]2O)[C@@H]1O` (stereo not given in full) was tested, and the activity change, negative = cytotoxicity was -2.3% [at 6.55 µM] (inactive).
In the case of `C[C@@H]1O[C@@H](O[C@H]2[C@H](OC(=O)[C@]34CCC(C)(C)C[C@H]3C3=CCC5[C@@]6(C)C[C@H](O)[C@H](O[C@@H]7O[C@H](CO)[C@@H](O[C@@H]8O[C@H](CO)[C@@H](O)[C@H](O)[C@H]8O)[C@H](O)[C@H]7O)[C@@](C)(CO)C6[C@H](O)C[C@@]5(C)[C@]3(C)C[C@H]4O)OC[C@H](O)[C@@H]2O)[C@H](O)[C@H](O)[C@H]1O[C@@H]1OC[C@@H](O)[C@H](O[C@@H]2OC[C@](O)(CO)[C@H]2O)[C@H]1O` (stereo not given in full), the activity change, negative = cytotoxicity is reported as 12.9% [at 6.55 µM] (inactive).
In the case of `Nc1ccn([C@@H]2C(F)=C(CO)[C@@H](O)[C@H]2O)c(=O)n1`, the Potency is reported as “inactive”.
For `C[C@@H]1O[C@@H](OC[C@H]2O[C@@H](OCC3CCC4CC3C4(C)C)[C@H](O)[C@@H](O)[C@@H]2O)[C@H](O)[C@H](O)[C@H]1O` (stereo not given in full), the Potency was “inactive”.
`CC(C)=CCC/C(C)=C/CC/C(C)=C/CC[C@]1(C)CCc2cc(O)cc(C)c2O1` was tested, and the Potency was “inactive”.
`CC(=O)N1c2ccccc2C2(O)CC3C(=O)NC(CC(C)C)C(=O)N3C12` (stereo not given) was tested, and the Potency was “inactive”.
`CCCCS(=O)(=O)Nc1ncnc(OCCOc2ncc(Br)cn2)c1-c1ccc(Br)cc1` was tested, and the Potency was “inactive”.
With `C[C@@H]1O[C@@H](OC[C@H]2O[C@@H](OCCc3ccccc3)[C@H](O)[C@@H](O)[C@@H]2O)[C@H](O)[C@H](O)[C@H]1O` the Potency was “inactive”.
With `CCN[C@@H]1C[C@H](N)[C@@H](O[C@H]2OC(CN)=CC[C@H]2N)[C@H](O)[C@H]1O[C@H]1OC[C@](C)(O)[C@H](NC)[C@H]1O` the Potency was “inactive”.
In the case of `CC(CO[C@@H]1O[C@H](COC(=O)/C=C/c2ccc(O)c(O)c2)[C@@H](O)[C@H](O)[C@H]1O)C1(O)COC(=O)C1` (stereo not given in full), the Potency is reported as “inactive”.
For `Oc1ccc([C@H]2COc3cc(O)ccc3C2)cc1`, the Potency was “inactive”.
In the case of `Cc1nnc(C(C)C)n1C1CC2CCC(C1)N2CCC(NC(=O)C1CCC(F)(F)CC1)c1ccccc1` (stereo not given), the Potency is reported as “inactive”.
For `CC1(C)CCC[C@@]2(C)[C@H]1[C@H](O)C=C1COC(=O)[C@@]12O`, the Potency was “inactive”.
With `O=C1[C@H](O[C@@H]2O[C@H](CO)[C@@H](O)[C@H](O)[C@H]2O)Oc2ccccc2N1O` the Potency was “inactive”.
`COC(=O)[C@H](OC(C)=O)[C@H]1C(C)(C)C(=O)[C@H]2CC3=C4CC(=O)O[C@@H](c5ccoc5)[C@]4(C)CCC3[C@@]1(C)C2=O` (stereo not given in full) was tested, and the Potency was “inactive”.
For `CCCCN(CCCC)C(=O)CN1C[C@H](c2ccc3c(c2)OCO3)[C@@H](C(=O)O)[C@@H]1c1ccc(OC)cc1`, the Potency was “inactive”.
In the case of `C=C[C@](C)(CC/C=C(\C)C(=O)O)O[C@@H]1OC[C@H](O)[C@H](O)[C@H]1O`, the Potency is reported as “inactive”.
For `COC(=O)C1=CO[C@@H](O[C@@H]2O[C@H](CO)[C@@H](O)[C@H](O)[C@H]2O)[C@@H]2[C@@H](C(=O)OC)[C@@H](O)C(O)[C@H]12` (stereo not given in full), the Potency was “inactive”.
With `O=C(O)Cc1nn(Cc2nc3cc(C(F)(F)F)ccc3s2)c(=O)c2nccnc12` the Potency was “inactive”.
